Records with an inconclusive call do not appear. Where a call stands in place of a potency, no number is given. The source made the active and inactive calls. Calls follow the shape of the dose curve; as a rule, active = well fitted activation curve with a large enough effect; inconclusive = small, poorly fitted or top-dose-only effect; inactive = no such curve, though single readings can be large or run the other way.
Biological target: Relaxin receptor 1 (Homo sapiens) (UniProt Q9HBX9)
Assay: qHTS Assay for Agonists of the Relaxin Receptor RXFP1: THP1 Hit Validation; also: nearly all actives have a fitted effect of over 60% in size
Excerpt: The relaxin hormone is involved in the variety of biological functions in normal tissues and diseases. The role of relaxin is well-established in female reproduction and parturition, mammary gland and endometrial development, maintenance of myometrial quiescence during pregnancy. Relaxin signaling through its G protein-coupled receptor (GPCR) RXFP1 results in ECM remodeling through regulation of collagen deposition, cell invasiveness, proliferation and overall tissue homeostasis. […] Recombinant human relaxin (rhRlx) is currently being tested in clinical trials as a protective agent in congestive heart failure, in treating severe preeclampsia, and as an anti-fibrotic agent in systemic sclerosis.
Upon relaxin binding RXFP1 activation leads to the activation of adenylate cyclase (AC) via Gs. cAMP will activate PKA, which phosphorylates many signaling proteins. Thus, detection of cAMP increase is an easy and reliable indication of relaxin receptor activation. […] RXFP1 activation was assayed by changes in cAMP levels as detected with a time-resolved fluorescence energy transfer (TR-FRET) cAMP detection kit. […]
This is a cell-based assay for cAMP second messenger response to screen for agonists of the RXFP1 receptor. […] The cells were lysed and the cAMP levels were measured with a TR-FRET cAMP kit. […] The EC50 values were determined from concentration-response data modeled with the standard Hill equation […]
Potency is read from the fitted curve at half-maximal effect.

Relaxin receptor 1 (Homo sapiens), sequence (Q9HBX9 whole entry, looked up): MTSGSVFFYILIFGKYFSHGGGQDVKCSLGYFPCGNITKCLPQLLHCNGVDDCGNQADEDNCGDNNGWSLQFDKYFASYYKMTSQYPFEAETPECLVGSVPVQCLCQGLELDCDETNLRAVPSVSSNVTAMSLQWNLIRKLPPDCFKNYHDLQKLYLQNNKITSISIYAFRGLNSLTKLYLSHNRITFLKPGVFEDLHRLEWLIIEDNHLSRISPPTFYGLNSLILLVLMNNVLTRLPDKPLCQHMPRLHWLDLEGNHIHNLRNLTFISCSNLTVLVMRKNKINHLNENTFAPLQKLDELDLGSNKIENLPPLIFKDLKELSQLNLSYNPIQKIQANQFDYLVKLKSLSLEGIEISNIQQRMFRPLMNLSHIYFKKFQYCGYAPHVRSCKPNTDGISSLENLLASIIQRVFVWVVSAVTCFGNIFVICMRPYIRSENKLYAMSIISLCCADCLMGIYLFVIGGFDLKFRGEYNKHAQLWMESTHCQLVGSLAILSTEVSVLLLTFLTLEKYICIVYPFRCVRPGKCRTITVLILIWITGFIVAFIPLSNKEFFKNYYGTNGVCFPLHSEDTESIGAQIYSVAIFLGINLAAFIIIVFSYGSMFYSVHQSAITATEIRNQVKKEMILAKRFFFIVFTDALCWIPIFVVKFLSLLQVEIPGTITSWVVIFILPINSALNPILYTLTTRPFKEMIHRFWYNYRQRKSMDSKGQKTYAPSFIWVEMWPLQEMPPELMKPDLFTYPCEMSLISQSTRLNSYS

SMILES | Potency
O=c1[nH]c(O)c(N=Nc2ccc([N+](=O)[O-])cc2)c(=O)[nH]1 | 11 µM (active)
CCC(Oc1cc(Cl)ccc1Cl)C(=O)N1CCC2(CC1)OCCO2 (configuration not stated) | inactive
